The results in this text go back to PubChem BioAssay (EPA / NIEHS).

“And” between values parts separate entries of the source, which are not always exact repeats. Equal entries are not always repeated. Some structures have more than one record in an assay (separate samples or runs), and their calls can disagree. The source made the active and inactive calls. Rule for the calls: active = hit-call score of the fitted dose curve at least 0.9, where 1 is the maximum; inactive = score below 0.9.

Read-out in test [1]: Intercellular Adhesion Molecule 1 (ICAM1), ICAM1 (gene 3383)
Description: BSK_BE3C_ICAM1: BioMAP Diversity Plus: BE3C Assay for Intercellular Adhesion Molecule 1 (ICAM1) Biomarker Activity (AID 2284278).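 For outcome: cell-surface ICAM-1 protein level quantified by ELISA.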 Conditions: primary human bronchial epithelial cells. Put shortly: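 Measured by ELISA: ICAM-1 expressed by primary human bronchial epithelial cells 24 h after compound treatment, with upward-direction fitting versus DMSO vehicle.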

Read-out in test [2]: Interferon-inducible T-cell alpha chemoattractant (ITAC), CXCL11 (gene 6373)
Description: BSK_BE3C_ITAC: BioMAP Diversity Plus: BE3C Assay for Interferon-inducible T-cell alpha chemoattractant (ITAC) Biomarker Activity (AID 2284279). The following applies: primary human bronchial epithelial cells. Summed up: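 Steps: dose human bronchial epithelial cells with chemical; incubate 24 h; measure I-TAC by ELISA; fit endpoint in positive direction against DMSO control. Cytotoxicity was checked in parallel cultures by SRB staining at harvest.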

Read-out in test [3]: Epidermal growth factor receptor (EGFR), EGFR (gene 1956)
Nature of the test: BSK_BE3C_EGFR: BioMAP Diversity Plus: BE3C Assay for Epidermal growth factor receptor (EGFR) Biomarker Activity (AID 2284281). The following applies: primary human bronchial epithelial cells. Put shortly:
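Compound is added to human bronchial epithelial cells, cells incubate 24 h, then EGFR is detected by ELISA. Values reflect positive-direction fitting relative to DMSO.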

Read-out in a further test: KRT18 (gene 3875)
Nature of the test: BSK_BE3C_Keratin818: BioMAP Diversity Plus: BE3C Assay for Keratin 818 Biomarker Activity (AID 2284282). Conditions: primary human bronchial epithelial cells. Put shortly: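 BE3C: human bronchial epithelial primary cells, 24 h exposure, Keratin 8/18 ELISA; DMSO = negative control/baseline; cytotoxicity by parallel SRB stain (0.1% SRB after 10% TCA fixation, 560 nm).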

Read-out in test [4]: Matrix Metallopeptidase 9 (MMP9), MMP9 (gene 4318)
Description: BSK_BE3C_MMP9: BioMAP Diversity Plus: BE3C Assay for Matrix Metallopeptidase 9 (MMP9) Biomarker Activity (AID 2284283). The following applies: primary human bronchial epithelial cells. Put shortly: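 Human primary bronchial epithelial cells exposed 24 h to compound. MMP9 quantified by ELISA. SRB total-protein staining of parallel cultures assesses cytotoxicity. Positive-direction fit relative to DMSO.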

Read-out in test [5]: Plasminogen activator inhibitor-1 (PAI1), SERPINE1 (gene 5054)
Description: BSK_CASM3C_PAI1: BioMAP Diversity Plus: CASM3C Assay for Plasminogen activator inhibitor-1 (PAI1) Biomarker Activity (AID 2284284).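 Note: PAI-1 protein level measured by ELISA 24 h after dosing.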 The following applies: primary human coronary artery smooth muscle cells.

Read-out in test [6]: Intercellular Adhesion Molecule 1 (ICAM1), ICAM1 (gene 3383)
Description: BSK_hDFCGF_ICAM1: BioMAP Diversity Plus: hDFCGF Assay for Intercellular Adhesion Molecule 1 (ICAM1) Biomarker Activity (AID 2284287). The following applies: primary human foreskin fibroblasts. Put shortly:
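Primary human foreskin fibroblasts (hDFCGF system) dosed with chemical; ICAM-1 quantified by ELISA at 24 h relative to DMSO. Parallel SRB total-protein staining to assess overt cytotoxicity.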

Read-out in test [7]: TIMP metallopeptidase inhibitor 2 (TIMP2), TIMP2 (gene 7077)
Description: BSK_hDFCGF_TIMP2: BioMAP Diversity Plus: hDFCGF Assay for TIMP metallopeptidase inhibitor 2 (TIMP2) Biomarker Activity (AID 2284289). Conditions: primary human foreskin fibroblasts. Put shortly:
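Primary human foreskin fibroblasts in the hDFCGF system, dosed for 24 h; TIMP-2 level measured by ELISA, fitted in the positive direction against DMSO; cytotoxicity checked in parallel by sulforhodamine B total protein staining.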

Read-out in test [8]: Thrombomodulin, THBD (gene 7056)
Nature of the test: BSK_LPS_Thrombomodulin: BioMAP Diversity Plus: LPS Assay for Thrombomodulin Biomarker Activity (AID 2284296). Conditions: primary human HUVEC with PBMC. Put shortly: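 Human umbilical vein endothelial cells co-cultured with PBMC and stimulated with LPS; cell-surface thrombomodulin measured by ELISA 24 hours after compound. Gain or loss versus DMSO; cytotoxicity checked by SRB staining in parallel cultures.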

Read-out in test [9]: urokinase Plasminogen Activator (uPA), PLAU (gene 5328)
Nature of the test: BSK_BF4T_uPA: BioMAP Diversity Plus: BF4T Assay for urokinase Plasminogen Activator (uPA) Biomarker Activity (AID 2284275). The following applies: primary human bronchial epithelial cells with fibroblasts. Summed up: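 Co-culture of human bronchial epithelial cells and dermal fibroblasts; uPA quantified by ELISA 24 hours after dosing, fitted relative to DMSO. Parallel SRB total-protein staining assessed overt cytotoxicity.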

Read-out in test [10]: Matrix Metallopeptidase 9 (MMP9), MMP9 (gene 4318)
Nature of the test: BSK_BF4T_MMP9: BioMAP Diversity Plus: BF4T Assay for Matrix Metallopeptidase 9 (MMP9) Biomarker Activity (AID 2284276). The following applies: primary human bronchial epithelial cells with fibroblasts. Summed up:
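Co-culture of human bronchial epithelial cells and dermal fibroblasts dosed for 24 h; MMP-9 quantified by ELISA and fitted upward versus DMSO. Cytotoxicity monitored in parallel cultures by SRB total-protein staining at the biomarker time point.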

Read-out in test [11]: Interleukin-8 (IL8), CXCL8 (gene 3576)
Description: BSK_IMphg_IL8: BioMAP Diversity Plus: IMphg Assay for Interleukin-8 (IL8) Biomarker Activity (AID 2284277). The following applies: primary human endothelial cells with macrophages. Put shortly:
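Co-culture of human venular endothelial cells and macrophages exposed to chemicals for 24 h; IL-8 quantified by ELISA and compared against the DMSO baseline, with SRB total-protein staining in parallel cultures for cytotoxicity.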

Read-out in test [12]: Vascular cell adhesion molecule 1 (VCAM1), VCAM1 (gene 7412)
Nature of the test: BSK_IMphg_VCAM1: BioMAP Diversity Plus: IMphg Assay for Vascular cell adhesion molecule 1 (VCAM1) Biomarker Activity (AID 2284286). Conditions: primary human endothelial cells with macrophages. Put shortly:
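Human venular endothelial cells co-cultured with macrophages; VCAM-1 quantified by ELISA 24 h after dosing, fitted in the positive direction against DMSO. Cytotoxicity was checked in parallel cultures by SRB total-protein staining (0.1% SRB after 10% TCA fixation, 560 nm).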

Read-out in a further test: CD40, CD40 (gene 958)
Description: BSK_IMphg_CD40: BioMAP Diversity Plus: IMphg Assay for CD40 Biomarker Activity (AID 2284288). Conditions: primary human endothelial cells with macrophages. Put shortly: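 Venular endothelial cells co-cultured with macrophages (human primary), CD40 measured by ELISA 24 h after dosing. Positive-direction fit vs DMSO baseline; cytotoxicity tracked by SRB total-protein staining in parallel cultures.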

Read-out in test [13]: Interleukin-1 alpha (IL1a), IL1A (gene 3552)
Description: BSK_IMphg_IL1a: BioMAP Diversity Plus: IMphg Assay for Interleukin-1 alpha (IL1a) Biomarker Activity (AID 2284290). The following applies: primary human endothelial cells with macrophages. Put shortly:
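Human venular endothelial cells co-cultured with macrophages, IMphg system. IL-1α is measured by ELISA 24 h after dosing and fitted in the positive direction against DMSO. Cytotoxicity is assessed by SRB staining of parallel cultures.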

Read-out in test [14]: E-selectin (Homo sapiens) (UniProt P16581)
Description: BSK_IMphg_ESelectin: BioMAP Diversity Plus: IMphg Assay for Eselectin Biomarker Activity (AID 2284291). The following applies: primary human endothelial cells with macrophages. Summed up: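 Human venular endothelial cell–macrophage co-culture, E-selectin measured by ELISA 24 h after chemical dosing. Signal fitted in the positive direction against DMSO as negative control and baseline.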

Test [15] in a line: BSK_IMphg_SRB: Viability Assessment in the BioMAP Diversity Plus: IMphg Assay (AID 2284292).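 Note: measured one day after compound addition.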 Conditions: primary human endothelial cells with macrophages. Put shortly:
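Human venular endothelial cells with macrophages, 24 h after chemical dosing; total protein by 0.1% SRB staining after 10% TCA fixation, read at 560 nm. Positive-direction fitting versus DMSO baseline.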

Read-out in test [16]: Macrophage colony-stimulating factor (MCSF), CSF1 (gene 1435)
Nature of the test: BSK_IMphg_MCSF: BioMAP Diversity Plus: IMphg Assay for Macrophage colony-stimulating factor (MCSF) Biomarker Activity (AID 2284293). Conditions: primary human endothelial cells with macrophages. Summed up:
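Co-culture of human venular endothelial cells and macrophages, 24 hours of chemical exposure. M-CSF quantified by ELISA, with parallel SRB total-protein staining for cytotoxicity; activity fitted relative to DMSO.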

Read-out in test [17]: Interleukin-10 (IL10), IL10 (gene 3586)
Nature of the test: BSK_IMphg_IL10: BioMAP Diversity Plus: IMphg Assay for Interleukin-10 (IL10) Biomarker Activity (AID 2284294). The following applies: primary human endothelial cells with macrophages. Summed up: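 Human venular endothelial cells cocultured with macrophages, dosed 24 h; IL-10 measured by ELISA, activity relative to DMSO. Cytotoxicity assessed in parallel cultures by sulforhodamine B total-protein staining.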

Sequence of E-selectin (Homo sapiens) (P16581 whole entry, looked up): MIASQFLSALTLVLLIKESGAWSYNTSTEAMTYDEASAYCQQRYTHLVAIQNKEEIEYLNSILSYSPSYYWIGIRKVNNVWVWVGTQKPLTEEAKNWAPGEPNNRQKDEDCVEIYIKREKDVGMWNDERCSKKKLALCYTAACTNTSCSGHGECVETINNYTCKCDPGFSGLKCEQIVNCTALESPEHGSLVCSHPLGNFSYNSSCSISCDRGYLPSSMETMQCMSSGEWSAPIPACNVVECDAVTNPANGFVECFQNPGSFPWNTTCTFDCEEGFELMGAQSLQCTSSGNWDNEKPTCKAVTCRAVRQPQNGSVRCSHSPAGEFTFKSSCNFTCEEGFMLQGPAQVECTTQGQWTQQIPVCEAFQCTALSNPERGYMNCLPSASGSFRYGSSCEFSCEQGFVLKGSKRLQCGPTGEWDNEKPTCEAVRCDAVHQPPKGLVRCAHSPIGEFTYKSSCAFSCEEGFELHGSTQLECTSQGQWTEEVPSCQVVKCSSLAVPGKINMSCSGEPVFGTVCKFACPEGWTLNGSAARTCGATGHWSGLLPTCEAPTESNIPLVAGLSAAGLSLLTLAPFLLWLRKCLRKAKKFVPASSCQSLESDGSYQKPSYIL

With `CCCCCCCCCCCC`, the AC50 in test [1] was 7.01 µM (active) and 6.7 µM (active); in test [2], 8.03 µM (active) and 6.71 µM (active); in [3], 5.07 µM (active); with KRT18 (gene 3875), 5.09 µM (active); in [4], 9.27 µM (active) and 9.14 µM (active); in [6], 11.7 µM (active) and 10.3 µM (active). In addition, the AC50 in [7] was 12.6 µM (active) and 5.39 µM (active); in [8], 35.4 µM (active). For the same compound, the outcome (in test [3]; in the test with KRT18 (gene 3875); in [5]; in [8]) was inactive.
Take `O=S(=O)(O)C(F)(F)C(F)(F)C(F)(F)C(F)(F)C(F)(F)C(F)(F)C(F)(F)C(F)(F)C(F)(F)C(F)(F)F`: the outcome in test [9], in test [10], in test [11], in test [1], in test [2] and in test [3] was inactive. For the same compound, the result in [5], in test [12], in [6], in test [7], in test [13] and in test [14] was inactive. For the same compound, the outcome in test [15], in [16], in test [17] and in [8] was inactive. Further, the AC50 was 12.2 µM (active) in test [11]; 21.8 µM (active) in test [2]; 21 µM (active) and 18 µM (active) with KRT18 (gene 3875); 9.67 µM (active) and 13.3 µM (active) in [4]; 10.6 µM (active) and 6.06 µM (active) with CD40, CD40 (gene 958); 13.3 µM (active) in test [17].
Consider `O=C(O)CCC(F)(F)C(F)(F)C(F)(F)C(F)(F)C(F)(F)F`, for which the result in [9], in [10], in test [11], in test [1], in [2] and in test [3] was inactive. The outcome with KRT18 (gene 3875) was “inactive”; in test [4], “inactive”; in test [5], “inactive”; in test [12] it was “inactive”; in [6], “inactive”; with CD40, CD40 (gene 958), “inactive”. Moreover, the outcome in test [7], in test [13], in [14], in [15], in test [16] and in [17] was inactive. The outcome in [8] was inactive. The AC50 in [13] is 9.45 µM (active).
